# From PubChem BioAssay
# The source made the active and inactive calls. Unless noted, no rule for the calls is given here.
# Columns and labels:
# [1] = HepG2 liver cancer cell viability effects, profiling panel, resazurin fluorescence, 24 h, PK04 Diversity Set (AID 1172); conditions: higher = more signal
# [2] = basal S. cerevisiae growth modulation, no modifier, primary screen, OD600, strain BY4716, 24 h, basal condition (AID 1173); conditions: OD600, 24 h, higher = more signal, called active from +8 up or from −8 down
# [3] = MM1S myeloma cell viability, profiling panel, resazurin fluorescence, basal, 24 h, PK04 Diversity Set (AID 1174); conditions: higher = more signal, called active from +8 up or from −8 down;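 also: MM1S multiple myeloma cell line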
# [4] = target: Dihydroorotate dehydrogenase (quinone), mitochondrial (Plasmodium falciparum (isolate 3D7)) (UniProt Q08210); assay: PfDHODH enzyme inhibitors, primary screen, biochemical, C-terminal His tag, absorbance 600 nm (AID 1175); conditions: DCIP absorbance 600 nm, higher = more signal, called active from +8 up or from −8 down;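 also: recombinant parasite enzyme with a five histidine tag at its C terminus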
# [5] = P. aeruginosa biofilm formation inhibitors, primary screen, strain PAO1, LB-PBS medium, absorbance 600 nm (AID 1176); conditions: P. aeruginosa PAO1 growth/biofilm, A600, 12 h; higher = more signal
# [6] = S. cerevisiae RM11-1a growth modifiers, primary screen, strain RM11-1a, OD600, basal, 24 h (AID 1177); conditions: OD600, 24 h, higher = more signal, called active from +8 up or from −8 down;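 also: cultures grown under basal conditions with no added stressor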
# [7] = E. coli acrAB mutant growth effects, primary screen, E. coli filamentation inducers, strain DRC39, OD650, 24 h (AID 1178); conditions: higher = more signal, called active from +8 up or from −8 down;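 also: growth measured as culture turbidity by optical density at 650 nm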
# [8] = E. coli acrAB mutant growth effects, primary screen, E. coli filamentation inducers, strain DRC39, OD650, 48 h (AID 1179);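 also: screen aims at cell division blockers that make cells filament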; conditions: E. coli DRC39 delta-acrAB growth, higher = more signal, called active from +8 up or from −8 down
# [9] = RPMI8226 myeloma cell viability, profiling panel, resazurin fluorescence, basal, 24 h, PK04 Diversity Set (AID 1180); conditions: higher = more signal;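 also: RPMI8826 multiple myeloma cell line at 5000 cells per well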
# [10] = target: E3 ubiquitin-protein ligase XIAP (Homo sapiens) (UniProt P98170); assay: XIAP binders, primary screen, biophysical, small-molecule microarray, fluorescence 635 nm (AID 1181); conditions: small-molecule microarray binding, higher = more signal;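 also: score merges 667 nm emission and signal to noise over triplicate slides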
# [11] = system: XIP peptide (Xip251-270) binding; assay: small-molecule binders of XIP peptide, primary screen, biochemical, small-molecule microarray, fluorescence 635/667 nm, 0.1 µg/mL protein (AID 1182); conditions: fluorescent protein binding, 635 nm, higher = more signal, called active from +8 up or from −8 down
# [12] = system: XIP peptide (Xip251-270); assay: small-molecule binders of XIP peptide, primary screen, biochemical, small-molecule microarray, fluorescence 635/667 nm, 0.5 µg/mL protein (AID 1183); conditions: small-molecule microarray binding, fluorescence 635 nm; higher = more signal
# [13] = Plasmodium falciparum growth inhibition, primary screen, strain 3D7, DAPI fluorescence, 100 nL (AID 1184);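 also: parasites grown inside human red blood cells in medium with human serum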; conditions: P. falciparum 3D7 growth, 3 d, higher = more signal
# [14] = target: Homeobox protein Hox-A13 (Mus musculus) (UniProt Q62424); assay: inhibitors of HoxA13-DNA binding, primary screen, biochemical, fluorescence polarization, labeled oligonucleotide (AID 1185); conditions: 15 min, higher = more signal, called active from +8 up or from −8 down
# [15] = inhibitors of hydroxyurea-induced Chk1 phosphorylation, primary screen, imaging, HeLa, phospho-Chk1 antibody, percent positive cells (AID 1186); conditions: hydroxyurea-induced phospho-Chk1 immunofluorescence imaging, higher = more signal
# [16] = inhibitors of hydroxyurea-induced Chk1 phosphorylation, primary screen, imaging, HeLa, phospho-Chk1 nuclear intensity (AID 1187); conditions: hydroxyurea-induced phospho-Chk1 immunofluorescence imaging, higher = more signal
# Homeobox protein Hox-A13 (Mus musculus), sequence (Q62424 whole entry, looked up): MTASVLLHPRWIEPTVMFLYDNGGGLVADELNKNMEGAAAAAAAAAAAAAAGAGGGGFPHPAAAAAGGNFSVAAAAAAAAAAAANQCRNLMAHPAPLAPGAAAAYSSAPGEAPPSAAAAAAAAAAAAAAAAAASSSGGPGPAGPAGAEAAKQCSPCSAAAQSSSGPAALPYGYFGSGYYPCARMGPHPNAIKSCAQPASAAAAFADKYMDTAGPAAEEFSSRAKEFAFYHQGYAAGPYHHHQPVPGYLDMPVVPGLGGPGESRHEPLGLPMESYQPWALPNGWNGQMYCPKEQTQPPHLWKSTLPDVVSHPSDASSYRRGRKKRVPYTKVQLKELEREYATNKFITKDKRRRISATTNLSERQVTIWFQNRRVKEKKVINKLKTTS
# Dihydroorotate dehydrogenase (quinone), mitochondrial (Plasmodium falciparum (isolate 3D7)), sequence (Q08210 whole entry, looked up): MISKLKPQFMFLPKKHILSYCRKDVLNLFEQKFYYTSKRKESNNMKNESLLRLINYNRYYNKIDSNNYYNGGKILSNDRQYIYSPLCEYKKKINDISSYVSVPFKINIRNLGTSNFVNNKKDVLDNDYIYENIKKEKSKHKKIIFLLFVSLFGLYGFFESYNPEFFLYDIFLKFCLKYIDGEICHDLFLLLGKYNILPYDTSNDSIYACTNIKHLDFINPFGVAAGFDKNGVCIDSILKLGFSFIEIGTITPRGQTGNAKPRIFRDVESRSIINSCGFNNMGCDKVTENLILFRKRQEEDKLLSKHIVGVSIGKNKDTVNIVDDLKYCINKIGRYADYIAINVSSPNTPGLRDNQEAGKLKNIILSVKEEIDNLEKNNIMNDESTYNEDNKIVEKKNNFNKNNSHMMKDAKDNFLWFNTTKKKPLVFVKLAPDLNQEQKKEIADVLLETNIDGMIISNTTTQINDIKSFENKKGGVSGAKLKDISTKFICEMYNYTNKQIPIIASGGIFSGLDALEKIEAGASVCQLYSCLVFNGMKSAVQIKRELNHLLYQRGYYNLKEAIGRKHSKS
# E3 ubiquitin-protein ligase XIAP (Homo sapiens), sequence (P98170 whole entry, looked up): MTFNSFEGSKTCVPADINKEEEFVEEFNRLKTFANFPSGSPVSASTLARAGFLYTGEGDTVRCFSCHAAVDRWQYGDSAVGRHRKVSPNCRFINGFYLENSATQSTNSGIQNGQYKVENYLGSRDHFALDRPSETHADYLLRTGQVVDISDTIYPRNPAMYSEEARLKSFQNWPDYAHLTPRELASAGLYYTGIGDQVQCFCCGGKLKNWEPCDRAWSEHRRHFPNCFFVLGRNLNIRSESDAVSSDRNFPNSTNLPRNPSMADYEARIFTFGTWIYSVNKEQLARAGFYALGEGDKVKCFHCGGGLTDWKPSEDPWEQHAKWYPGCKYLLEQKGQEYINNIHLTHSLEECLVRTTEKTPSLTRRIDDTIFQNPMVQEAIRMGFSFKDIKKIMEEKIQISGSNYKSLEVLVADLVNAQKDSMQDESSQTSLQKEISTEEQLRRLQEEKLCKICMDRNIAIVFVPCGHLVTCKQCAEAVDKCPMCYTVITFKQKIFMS
Compound,z-score [1],z-score [2],z-score [3],composite z-score [4],z-score [5],z-score [6],z-score [7],z-score [8],z-score [9],composite z-score [10],composite z-score [11],composite z-score [12],z-score [13],z-score [14],z-score [15],z-score [16]
COC(=O)[C@@]1(Cc2ccc(F)cc2)[C@H]2c3cc(C(=O)N4CCCC4)n(Cc4ccc(C)c(F)c4F)c3C[C@H]2CN1C(=O)c1ccccc1,-1.15,0.289 (inactive),-1.42 (inactive),-1.23 (inactive),1 (inactive),0.22 (inactive),-0.107 (inactive),-0.11 (inactive),-0.588,-0.0483,-0.0082 (inactive),-0.953,-1.53,-6.02 (inactive),0.533 (inactive),0.459 (inactive)
N[C@@H](Cc1ccccc1)C(=O)NCc1cn(Cc2ccccc2)nn1,0.68,-1.38 (inactive),0.323 (inactive),-0.777 (inactive),-0.452 (inactive),-0.0114 (inactive),1.35 (inactive),0.614 (inactive),0.449,-0.227,-0.221 (inactive),-0.984,-0.581,-0.368 (inactive),-0.167 (inactive),0.0852 (inactive)
COCCOC(=O)N1C(=O)[C@@]2(c3cc(C#CC4(O)CCCCCC4)ccc31)[C@H](C(=O)Nc1nc3ccccc3s1)[C@H]1C(=O)O[C@H](c3ccccc3)[C@H](c3ccccc3)N1[C@@H]2c1ccc(O)cc1,-0.0328,-0.873 (inactive),-0.858 (inactive),-1.03 (inactive),0.598 (inactive),1.24 (inactive),0.487 (inactive),0.613 (inactive),-0.945,-0.0274,0.479 (inactive),0.817,0.219,-1.09 (inactive),-0.205 (inactive),0.0486 (inactive)
COc1cc(NN2C(C(O)c3cc(OC)c(OC)c(OC)c3)C=CC3C(=O)N(C)C(=O)C32)cc(OC)c1OC (stereo not given),-0.177,0.712 (inactive),-0.464 (inactive),-1.27 (inactive),0.366 (inactive),0.276 (inactive),-0.0468 (inactive),0.179 (inactive),-0.97,-0.144,0.248 (inactive),0.438,-0.354,-4.51 (inactive),-0.325 (inactive),-0.328 (inactive)
OCCCC1=CC(c2ccc(CN3CCCC3)cc2)N(Cc2cc3c(cc2Br)OCO3)CC1 (stereo not given),0.195,-0.538 (inactive),0.163 (inactive),0.198 (inactive),0.485 (inactive),0.622 (inactive),0.243 (inactive),0.149 (inactive),-0.343,-0.0513,-0.265 (inactive),-0.3,-3.05,-2.68 (inactive),0.905 (inactive),0.629 (inactive)
